Measured values: PubChem BioAssay (NCATS)
“And” between values parts separate entries of the source, which are not always exact repeats. Identical values can stand only once. Records with an inconclusive call do not appear. The source made the active and inactive calls. The call rests on the fitted dose curve; in most records, active means well fitted activation curve with a large enough effect; inconclusive means small, poorly fitted or top-dose-only effect; inactive means no such curve, though single readings can be large or run the other way.

Biological target: Cellular tumor antigen p53 (Homo sapiens) (UniProt P04637)
Test: Primary qHTS for small molecule compounds that upregulate eGFP-tagged delta133p53alpha (in N-terminal) cells. (AID 2060322); further: nearly all actives have a fitted effect of over 75% in size;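 on activation: cells pre-induced with doxycycline then dosed without doxycycline; series mostly up to about 56 µM; 0% = DMSO vehicle and 100% = reference activator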
Conditions: NCI-H358 eGFP-delta133p53alpha fluorescence, 24 h; activation: active compounds read high
Outline: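 NCI-H358 cells pre-induced 24 h with 10 ng/ml doxycycline for eGFP-delta133p53alpha, plated dox-free and exposed 24 h at 37C to titrated compounds. Fixed, Hoechst-stained; gated GFP peak intensity by laser scanning cytometry, normalized to DMSO (0%) and 57.5 uM 5-azacytidine (100%).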
Potency means the concentration at half of the fitted maximal effect.

Cellular tumor antigen p53 (Homo sapiens), sequence (P04637 whole entry, looked up): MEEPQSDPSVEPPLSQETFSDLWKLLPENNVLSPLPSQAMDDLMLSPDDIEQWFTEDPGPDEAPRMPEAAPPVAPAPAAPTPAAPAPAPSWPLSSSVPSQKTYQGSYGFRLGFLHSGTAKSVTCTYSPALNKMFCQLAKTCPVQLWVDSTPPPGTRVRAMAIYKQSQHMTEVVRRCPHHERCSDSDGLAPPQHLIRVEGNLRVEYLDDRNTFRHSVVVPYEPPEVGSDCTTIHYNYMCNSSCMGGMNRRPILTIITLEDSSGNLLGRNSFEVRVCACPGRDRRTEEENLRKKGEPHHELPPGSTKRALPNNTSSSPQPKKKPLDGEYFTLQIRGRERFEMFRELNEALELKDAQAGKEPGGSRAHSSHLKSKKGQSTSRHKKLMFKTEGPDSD

Row | Structure (SMILES) | activation | Potency
1 | CCC(C)C(=O)OC1CC(C)C=C2C=CC(C)C(CCC(O)CC(O)CC(=O)O)C21 (stereo not drawn) | -1.53% (inactive) | 
2 | C=C1CC2C(C)(CCC(=O)O)C(C(C)(C)O)CCC2(C)C2C(=O)OC(C)(C(=O)OC)C(=O)C12C (stereo not drawn) | 10.7% (inactive) | 
3 | CC(=O)OCC1OC(O[C@H]2CC[C@@]3(C)C(CC[C@]4(C)C3CC=C3[C@@H]5CC(C)(C)CC[C@]5(C(=O)O)CC[C@]34C)[C@]2(C)CO)C(O)C(O)C1OC1OC(C)C(O)C(OC2OCC(O)C(O)C2O)C1O (stereo partly drawn) | -6.11% (inactive) | 
4 | CCOP(=O)(Cc1ccc(C(=O)Nc2ccc(Br)cc2C#N)cc1)OCC | 2.33% (inactive) | 
5 | COCC1OC(OC(C)(C)C2CCC3(C)C=C(C4CCC5C4(C)CC(O)C4OC(C(C)(C)O)CCC45C)CCC3O2)C(NC(C)=O)C(O)C1O (stereo not drawn) | 5.34% (inactive) | 
6 | C#CCCCn1cc(-c2cccc3c2N[C@H](C)CC(=O)N3)cn1 | 8.93% (inactive) | 
7 | COC(=O)c1ccccc1O[C@@H]1O[C@H](CO)[C@@H](O)[C@H](O)[C@H]1O[C@@H]1O[C@@H](C)[C@H](O)[C@@H](O)[C@H]1O | -10.7% (inactive) | 
8 | CC(C)NCCCn1c(Sc2cc3c(cc2I)OCO3)nc2c(N)ncnc21 | 10% (inactive) | 
9 | COc1cc(CCc2ccccc2)c(C(=O)O)c2c1CC(C(C)(C)O)O2 (stereo not drawn) | -13% (inactive) | 
10 | COCCCNC(=O)c1ccc(Cn2c(=O)c3ccccc3n(Cc3ccc(C(C)C)cc3)c2=O)cc1 | 7% (inactive) | 
11 | C=C(C)[C@@H]1CC[C@]2(CO)CC[C@]3(C)[C@H](CC[C@@H]4[C@@]5(C)CC[C@H](O)C(C)(C)[C@@H]5CC[C@]43C)[C@@H]12 |  | 10.4 µM (active)
12 | CC1(O)CC(O)C2(O)C=COC(O[C@@H]3O[C@H](CO)[C@@H](O)[C@H](O)[C@H]3O)C12 (stereo partly drawn) | 0.893% (inactive) | 
13 | COc1ccc(C(O)C(C)OC2OC(CO)C(O)C(O)C2O)cc1 (stereo not drawn) | -7.63% (inactive) | 
14 | C=C1C(OC2OC(CO)C(O)C(O)C2O)CC2C(C)(C)C(O)CCC2(C)C1CC/C(C)=C\COC(=O)CC(=O)O (stereo not drawn) | 0.763% (inactive) | 
15 | O=C(/C=C/c1ccc(O)cc1)O[C@H]1[C@H](OC2CCCCC2O)O[C@H](CO)[C@@H](O)[C@@H]1O (stereo partly drawn) | -11.5% (inactive) | 
16 | N#Cc1ccc(N2N=C3c4ccc(C(=O)O)cc4CC[C@@H]3[C@@H]2C2CCCC2)cc1Cl | -25% (inactive) | 
17 | CC1(C)C2CC(OC3OC(COC4OCC(O)(CO)C4O)C(O)C(O)C3O)C1(C)CC2O (stereo not drawn) | 1.79% (inactive) | 
18 | Cc1noc(=O)c2ccc(NC(=O)C(O)(CC(C)(C)c3cccc4c3OCC4)C(F)(F)F)cc12 (stereo not drawn) | 19.7% (inactive) | 
19 | C[C@H]1/C=C/C=C/C=C/C=C/C=C/[C@@H](O)[C@H](C(=O)O)[C@H](O)C[C@H](O)CCC[C@H](O)C[C@H](O)C[C@H](O)[C@@H](C)C(=O)O[C@@H]1C | 13.7% (inactive) | 
20 | CC12CC(O)C(O)C=C1c1cc(O)cc(O)c1C(=O)O2 (stereo not drawn) | -7.63% (inactive) | 
21 | FC(F)(F)c1cc(-c2ncn(/C=C\c3nnco3)n2)cc(C(F)(F)F)c1 | 7.67% (inactive) | 
22 | CCOc1nc2cccc(C(=O)O)c2n1Cc1ccc(-c2ccccc2-c2nn[nH]n2)cc1 | -1.69% (inactive) and 19.6% (inactive) | 
23 | C/C(=C\CCC(C)C1CC(O)C2(C)C3CCC4C(C)(C)C(OC5OCC(O)C(O)C5O)CCC45CC35CC(O)C12C)C(=O)O (stereo not drawn) | 17.6% (inactive) | 
24 | CC(=O)NCCCCn1c2c(c3ccccc31)C(=O)NCC2 | -13.4% (inactive) | 
25 | CCCCc1nc(C)c(CC(=S)N(C)C)c(=O)n1Cc1ccc(-c2ccccc2-c2nn[nH]n2)cc1 | 18.1% (inactive) | 
26 | CC(C)C(C#N)O[C@@H]1O[C@H](CO[C@@H]2O[C@@H](C)[C@H](O)[C@@H](O)[C@H]2O)[C@@H](O)[C@H](O)[C@H]1O (stereo partly drawn) | -3.82% (inactive) | 
27 | C[C@@H]1O[C@@H](O[C@H]2[C@H](O[C@H]3[C@H](O[C@H]4CC[C@@]5(CO)C(CC[C@]6(C)C5CC=C5C7CC(C)(C)C[C@@H](O)[C@]7(C)CC[C@]56C)C4(C)C)O[C@H](C(=O)O)[C@@H](O)[C@@H]3O)OC[C@@H](O)[C@@H]2O)[C@H](O)[C@H](O)[C@H]1O (stereo partly drawn) | -15.3% (inactive) | 
28 | C[C@@H]1N[C@H]2N(C1=O)c1ccccc1[C@@]2(O)C[C@@H]1C(=O)N[C@@H](C)c2nc3ccccc3c(=O)n21 | -22.9% (inactive) | 
